Measured values as given in PubChem BioAssay (EPA / NIEHS).
Results filed as inconclusive are left out. Activity calls are given as the source filed them. How the source made its calls, unless noted: active means hit-call score of the fitted dose curve at least 0.9, where 1 is the maximum; inactive means score below 0.9.

How the values were obtained:
[1] = biological target: Bile acid receptor (Homo sapiens) (UniProt Q96RI1); test: ATG_FXR_TRANS: Attagene TRANS-FACTORIAL HepG2 Assay for Farnesoid X Receptor (FXR) (AID 2282979; active means hit-call score of the fitted dose curve at least 0.9, where 1 is the maximum;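 further: hits raise reporter mRNA above DMSO so AC50 marks FXR activation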); settings: HepG2 Attagene TRANS FXR-GAL4 reporter transcription
Summary of the method: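 Read-out: fluorescent reporter transcripts quantified by capillary electrophoresis after RT-PCR of total RNA. Source cells were HepG2 transiently carrying chimeric NR-GAL4 plus GAL4-UAS reporter units, dosed 24 h. Activity fitted upward relative to DMSO baseline.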

[2] = biological target: Nuclear receptor subfamily 4 group A member 2 (Homo sapiens) (UniProt P43354); test: ATG_NURR1_TRANS: Attagene TRANS-FACTORIAL HepG2 Assay for human Nuclear Receptor Related Protein 1 (NURR1) (AID 2282985; active means hit-call score of the fitted dose curve at least 0.9, where 1 is the maximum); settings: HepG2 Attagene TRANS reporter, mRNA readout
Summary of the method: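 Read-out: reporter mRNA induction by RT-PCR plus capillary electrophoresis with fluorescence detection, after 24 h dosing of transfected HepG2 cells. Exogenous NR-Gal4 chimera activity drives GAL4-UAS reporter; activity fitted upward versus DMSO.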

[3] = biological target: Transcriptional activator Myb (Homo sapiens) (UniProt P10242); test: ATG_Myb_CIS: Attagene CIS-FACTORIAL HepG2 Assay for human Myeloblastosis (Myb) Proto-Oncogene Transcription Factor (AID 2282986); settings: HepG2 Attagene CIS-FACTORIAL Myb reporter transcription; actives raise or lower the signal
Summary of the method: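 Fluorescence signals from capillary electrophoresis of RT-PCR-amplified reporter cDNA give the read-out. Cells: HepG2 transfected with multiple cis-regulated reporter units. Exposure lasts 24 hours; DMSO defines baseline for gain or loss of signal.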

[4] = biological target: Nuclear respiratory factor 1 (Homo sapiens) (UniProt Q16656); test: ATG_NRF1_CIS: Attagene CIS-FACTORIAL HepG2 Assay for human Nuclear Respiratory Factor 1 (NRF1) Orphan Gene (AID 2282987); settings: HepG2 NRF1 cis-element reporter, Attagene multiplex; actives raise or lower the signal
Summary of the method: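 Transcriptional reporter readout, one component of a 52-endpoint multiplexed HepG2 panel. Exposure 24 h; mRNA detected via RT-PCR and fluorescent capillary electrophoresis; fitting in both directions against DMSO.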

[5] = ATG_NFI_CIS: Attagene CIS-FACTORIAL HepG2 Assay for human Nuclear Factor I (NFI) (AID 2282989); settings: HepG2 cis-regulatory reporter, NFI response element transcription; actives raise or lower the signal
Summary of the method: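 Reporter transcription driven by endogenous transcription factors in HepG2 cells; 24 h treatment. Quantitation by labelled RT-PCR fragments on capillary electrophoresis, gain- or loss-of-signal relative to DMSO.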

[6] = biological target: Myc proto-oncogene protein (Homo sapiens) (UniProt P01106); test: ATG_Myc_CIS: Attagene CIS-FACTORIAL HepG2 Assay for human Myelocytomatosis (Myc) Proto-Oncogene Transcription Factor (AID 2282990); settings: HepG2, Attagene cis-reporter transcription factor activity; actives raise or lower the signal
Summary of the method: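 Read-out: fluorescent reporter mRNA fragments resolved by capillary electrophoresis after RT-PCR. Human HepG2 liver cells carried transfected cis-element reporter units and were dosed for 24 h. Gain or loss of signal fitted relative to DMSO baseline.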

[7] = ATG_NF_kB_CIS: Attagene CIS-FACTORIAL HepG2 Assay for human Nuclear Factor Kappa B (NF-kB) (AID 2282991); settings: HepG2 Attagene cis-factorial NF-kB reporter mRNA; actives raise or lower the signal
Summary of the method: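 HepG2, transient multi-reporter transfection, cis promoter elements (endogenous TFs). 24 h exposure. Total RNA → RT → PCR → 6-FAM label → HpaI → CE. Gain/loss vs DMSO.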

[8] = ATG_NRF2_ARE_CIS: Attagene CIS-FACTORIAL HepG2 Assay for human Nuclear Factor Erythroid 2 Related Factor 2 (NFR2) response to Antioxidant Response Elements (ARE) (AID 2282992); settings: HepG2 Attagene ARE/NRF2 reporter, transcription factor activity; actives raise or lower the signal;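 on AC50: reporter mRNA level measured by RT-PCR and capillary electrophoresis fluorescence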
Summary of the method: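 Using transiently transfected HepG2 cells exposed for 24 h, reporter mRNA levels were determined by RT-PCR with fluorescent primer extension and capillary electrophoresis, analysed for gain or loss of signal against DMSO.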

[9] = ATG_Oct_MLP_CIS: Attagene CIS-FACTORIAL HepG2 Assay for human Octamer-Binding Transcription Factor (Oct) (AID 2282993); settings: HepG2 Attagene cis-factorial Oct reporter, mRNA; actives raise or lower the signal
Summary of the method: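 Transfected HepG2 cells, 24 h treatment. Reporter mRNA quantified by RT-PCR–capillary electrophoresis; bidirectional fitting against DMSO.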

[10] = biological target: Cellular tumor antigen p53 (Homo sapiens) (UniProt P04637); test: ATG_p53_CIS: Attagene CIS-FACTORIAL HepG2 Assay for human p53 Transcription Factor (AID 2282994); settings: HepG2 p53 cis-element reporter, Attagene mRNA; actives raise or lower the signal
Summary of the method: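 In HepG2 cells, reporter transcription units under cis-regulatory promoters were transiently introduced. Following 24 h treatment, RNA was processed to labelled, digested cDNA fragments read by capillary electrophoresis; fitting was bidirectional versus DMSO.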

[11] = ATG_M_06_TRANS: Attagene TRANS-FACTORIAL HepG2 Assay for M06 Transcription Factor (Internal Marker) (AID 2282983; active means hit-call score of the fitted dose curve at least 0.9, where 1 is the maximum); settings: HepG2 Attagene TRANS M06 internal marker reporter
Summary of the method: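 Read-out: fluorescent reporter cDNA fragments resolved by capillary electrophoresis after RT-PCR and HpaI cut. Source cells were HepG2 carrying transfected multi-reporter GAL4 constructs, dosed 24 h. Increase over DMSO control analysed.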

[12] = ATG_M_32_TRANS: Attagene TRANS-FACTORIAL HepG2 Assay for M32 Transcription Factor (Internal Marker) (AID 2282984; active means hit-call score of the fitted dose curve at least 0.9, where 1 is the maximum;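 further: transcript level of a background control reporter unit measured by RT-PCR and capillary electrophoresis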); settings: HepG2 Attagene TRANS M32 internal marker reporter
Summary of the method: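 Read-out: fluorescent reporter cDNA fragments resolved by capillary electrophoresis after RT-PCR of total RNA. Transfected HepG2 cells were exposed to chemical for 24 h. Activity scored in the positive direction relative to DMSO.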

[13] = BSK_3C_TissueFactor: BioMAP Diversity Plus: 3C Assay for Tissue Factor Biomarker Activity (AID 2282997); settings: BioMAP 3C HUVEC, tissue factor biomarker readout; actives raise or lower the signal
Summary of the method: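 HUVEC, 3C system, 24 h post-dose; Tissue Factor by ELISA; bidirectional fit vs DMSO baseline.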

[14] = BSK_3C_uPAR: BioMAP Diversity Plus: 3C Assay for Urokinase-type plasminogen activator receptor (uPAR) Biomarker Activity (AID 2282998); settings: BioMAP 3C HUVEC, uPAR biomarker ELISA; actives raise or lower the signal
Summary of the method: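 Readout: ELISA for surface uPAR. System: human umbilical vein endothelial primary cells, 24 h after chemical exposure. Analysis: bidirectional fit, DMSO baseline.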

[15] = BSK_3C_VCAM1: BioMAP Diversity Plus: 3C Assay for Vascular cell adhesion molecule 1 (VCAM1) Biomarker Activity (AID 2282999); settings: BioMAP 3C HUVEC, VCAM1 ELISA, cytokine-stimulated; actives raise or lower the signal
Summary of the method: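 HUVEC primary cells, 24 h compound exposure; VCAM-1 by ELISA; gain/loss of signal fitted bidirectionally vs DMSO baseline.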

[16] = BSK_4H_Eotaxin3: BioMAP Diversity Plus: 4H Assay for Eotaxin 3 Biomarker Activity (AID 2283000); settings: primary human endothelial cells (HUVEC); actives raise or lower the signal;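 further: CCL26 protein level quantified by ELISA in parallel with SRB cytotoxicity check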
Summary of the method: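 Readout is Eotaxin-3 (CCL26) level by ELISA in primary human umbilical vein endothelial cells harvested 24 h after chemical exposure; activity fitted in both directions against DMSO control.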

[17] = biological target: Hepatocyte nuclear factor 4-alpha (Homo sapiens) (UniProt P41235); test: ATG_HNF4a_TRANS: Attagene TRANS-FACTORIAL HepG2 Assay for human Hepatocyte Nuclear Factor 4 alpha (HNF4a) (AID 2282982; active means hit-call score of the fitted dose curve at least 0.9, where 1 is the maximum); settings: HepG2 HNF4a transactivation reporter, mRNA readout
Summary of the method: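 Transient MRTU transfection of HepG2, 24 h dosing. Readout: reporter mRNA via RT-PCR + capillary electrophoresis, fluorescence; activity fit upward relative to DMSO control.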

[18] = biological target: Oxysterols receptor LXR-alpha (Homo sapiens) (UniProt Q13133); test: ATG_LXRa_TRANS: Attagene TRANS-FACTORIAL HepG2 Assay for human Liver X Receptor alpha (LXRa) (AID 2282980; active means hit-call score of the fitted dose curve at least 0.9, where 1 is the maximum); settings: HepG2 Attagene TRANS reporter, LXRa transactivation
Summary of the method: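 Read-out: reporter transcript levels by RT-PCR plus capillary electrophoresis, fluorescence intensity. Transiently transfected HepG2, exogenous NR-GAL4 chimera, GAL4-UAS reporters; 24 h compound exposure. Activity = increase over DMSO negative control.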

[19] = biological target: Oxysterols receptor LXR-beta (Homo sapiens) (UniProt P55055); test: ATG_LXRb_TRANS: Attagene TRANS-FACTORIAL HepG2 Assay for human Liver X Receptor beta (LXRb) (AID 2282981; active means hit-call score of the fitted dose curve at least 0.9, where 1 is the maximum); settings: HepG2 Attagene TRANS GAL4-LXRb reporter, mRNA
Summary of the method: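 Readout: fluorescent reporter mRNA fragments resolved by capillary electrophoresis after RT-PCR. System: transiently transfected human HepG2, exogenous LXRb-Gal4 chimera driving GAL4-UAS reporter, 24 h dosing. Activity fitted upward against DMSO baseline.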

Measured: AC50

Sequence of Oxysterols receptor LXR-beta (Homo sapiens) (P55055 whole entry, looked up, the tested form may be a part): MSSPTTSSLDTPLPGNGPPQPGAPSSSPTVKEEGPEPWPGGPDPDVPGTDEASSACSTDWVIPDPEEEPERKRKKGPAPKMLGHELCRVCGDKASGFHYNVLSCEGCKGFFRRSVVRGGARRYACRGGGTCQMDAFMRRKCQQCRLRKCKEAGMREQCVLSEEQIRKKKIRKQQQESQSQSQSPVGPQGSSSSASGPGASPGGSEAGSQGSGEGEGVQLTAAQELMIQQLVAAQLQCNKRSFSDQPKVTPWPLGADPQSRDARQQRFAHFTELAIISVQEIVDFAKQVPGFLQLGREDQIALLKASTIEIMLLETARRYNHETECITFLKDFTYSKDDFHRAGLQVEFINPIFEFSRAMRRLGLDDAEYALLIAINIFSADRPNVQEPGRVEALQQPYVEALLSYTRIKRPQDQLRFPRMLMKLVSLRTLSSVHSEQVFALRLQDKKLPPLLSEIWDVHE
Sequence of Transcriptional activator Myb (Homo sapiens) (P10242 whole entry, looked up): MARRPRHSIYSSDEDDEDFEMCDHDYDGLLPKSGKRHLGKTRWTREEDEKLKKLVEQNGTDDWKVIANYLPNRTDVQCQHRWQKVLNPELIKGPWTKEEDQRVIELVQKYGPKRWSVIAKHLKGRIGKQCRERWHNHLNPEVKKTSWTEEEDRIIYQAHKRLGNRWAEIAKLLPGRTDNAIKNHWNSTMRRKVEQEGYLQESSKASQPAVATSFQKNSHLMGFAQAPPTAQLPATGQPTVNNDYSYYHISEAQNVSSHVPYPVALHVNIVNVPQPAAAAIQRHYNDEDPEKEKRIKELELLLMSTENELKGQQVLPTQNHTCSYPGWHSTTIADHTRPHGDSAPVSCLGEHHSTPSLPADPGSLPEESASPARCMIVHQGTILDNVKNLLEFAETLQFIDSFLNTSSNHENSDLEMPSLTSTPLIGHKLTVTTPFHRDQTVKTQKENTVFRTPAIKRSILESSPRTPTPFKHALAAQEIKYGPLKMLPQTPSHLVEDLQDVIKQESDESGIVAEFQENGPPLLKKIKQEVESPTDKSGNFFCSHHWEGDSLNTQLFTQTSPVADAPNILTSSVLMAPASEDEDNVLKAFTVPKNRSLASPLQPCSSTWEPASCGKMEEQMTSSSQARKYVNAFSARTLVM
Sequence of Bile acid receptor (Homo sapiens) (Q96RI1 whole entry, looked up, the tested form may be a part): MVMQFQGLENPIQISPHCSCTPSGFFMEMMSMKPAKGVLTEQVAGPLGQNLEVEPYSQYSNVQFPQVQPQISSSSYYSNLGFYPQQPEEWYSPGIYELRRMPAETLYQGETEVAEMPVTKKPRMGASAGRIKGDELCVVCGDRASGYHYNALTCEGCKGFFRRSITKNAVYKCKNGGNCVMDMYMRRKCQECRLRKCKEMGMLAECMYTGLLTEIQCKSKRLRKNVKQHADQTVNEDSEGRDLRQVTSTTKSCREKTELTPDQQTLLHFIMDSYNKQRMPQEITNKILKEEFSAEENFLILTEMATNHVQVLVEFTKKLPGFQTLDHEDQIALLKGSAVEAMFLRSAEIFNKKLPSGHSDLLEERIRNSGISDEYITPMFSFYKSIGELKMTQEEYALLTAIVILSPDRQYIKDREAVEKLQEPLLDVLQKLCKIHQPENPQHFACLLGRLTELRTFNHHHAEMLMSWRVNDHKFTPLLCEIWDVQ
Sequence of Oxysterols receptor LXR-alpha (Homo sapiens) (Q13133 whole entry, looked up, the tested form may be a part): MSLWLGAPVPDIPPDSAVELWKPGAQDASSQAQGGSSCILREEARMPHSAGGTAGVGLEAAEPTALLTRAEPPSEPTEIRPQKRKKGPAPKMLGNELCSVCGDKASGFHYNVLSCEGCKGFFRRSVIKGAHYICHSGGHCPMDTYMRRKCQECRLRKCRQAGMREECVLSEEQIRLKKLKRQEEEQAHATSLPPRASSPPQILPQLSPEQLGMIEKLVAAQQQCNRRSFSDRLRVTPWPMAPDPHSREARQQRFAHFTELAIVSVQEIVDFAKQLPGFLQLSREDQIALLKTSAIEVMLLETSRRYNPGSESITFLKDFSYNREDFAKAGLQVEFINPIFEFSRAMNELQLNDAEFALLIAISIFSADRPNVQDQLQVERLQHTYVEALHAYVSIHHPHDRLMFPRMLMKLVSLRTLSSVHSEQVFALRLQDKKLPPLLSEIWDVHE
Sequence of Nuclear receptor subfamily 4 group A member 2 (Homo sapiens) (P43354 whole entry, looked up, the tested form may be a part): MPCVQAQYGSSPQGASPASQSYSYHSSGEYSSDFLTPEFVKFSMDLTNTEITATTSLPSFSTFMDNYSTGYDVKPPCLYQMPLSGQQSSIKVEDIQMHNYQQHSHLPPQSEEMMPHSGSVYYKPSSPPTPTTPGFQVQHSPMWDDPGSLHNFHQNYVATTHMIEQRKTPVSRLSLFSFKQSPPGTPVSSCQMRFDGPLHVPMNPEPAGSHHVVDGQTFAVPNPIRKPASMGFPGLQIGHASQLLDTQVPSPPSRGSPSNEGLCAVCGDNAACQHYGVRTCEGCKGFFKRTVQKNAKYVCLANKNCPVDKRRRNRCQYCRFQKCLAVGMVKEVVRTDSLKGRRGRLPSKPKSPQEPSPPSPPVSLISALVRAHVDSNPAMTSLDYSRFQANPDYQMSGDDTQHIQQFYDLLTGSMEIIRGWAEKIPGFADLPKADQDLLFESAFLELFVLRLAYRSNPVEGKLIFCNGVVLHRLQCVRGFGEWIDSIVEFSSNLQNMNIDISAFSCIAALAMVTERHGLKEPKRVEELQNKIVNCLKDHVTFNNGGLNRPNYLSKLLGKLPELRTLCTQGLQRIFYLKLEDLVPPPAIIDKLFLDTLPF
Sequence of Myc proto-oncogene protein (Homo sapiens) (P01106 whole entry, looked up, the tested form may be a part): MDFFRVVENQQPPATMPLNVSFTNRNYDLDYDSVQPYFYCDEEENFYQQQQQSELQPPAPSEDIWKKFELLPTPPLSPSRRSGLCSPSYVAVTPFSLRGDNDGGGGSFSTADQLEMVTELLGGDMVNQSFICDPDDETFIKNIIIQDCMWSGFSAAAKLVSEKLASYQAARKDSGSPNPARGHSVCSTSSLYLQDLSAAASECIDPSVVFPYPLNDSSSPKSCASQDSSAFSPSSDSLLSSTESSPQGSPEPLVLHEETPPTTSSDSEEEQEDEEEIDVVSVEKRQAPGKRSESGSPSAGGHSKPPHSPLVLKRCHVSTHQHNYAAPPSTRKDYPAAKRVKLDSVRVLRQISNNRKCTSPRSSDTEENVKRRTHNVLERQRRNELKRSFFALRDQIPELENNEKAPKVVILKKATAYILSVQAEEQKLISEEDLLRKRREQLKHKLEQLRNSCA
Sequence of Hepatocyte nuclear factor 4-alpha (Homo sapiens) (P41235 whole entry, looked up): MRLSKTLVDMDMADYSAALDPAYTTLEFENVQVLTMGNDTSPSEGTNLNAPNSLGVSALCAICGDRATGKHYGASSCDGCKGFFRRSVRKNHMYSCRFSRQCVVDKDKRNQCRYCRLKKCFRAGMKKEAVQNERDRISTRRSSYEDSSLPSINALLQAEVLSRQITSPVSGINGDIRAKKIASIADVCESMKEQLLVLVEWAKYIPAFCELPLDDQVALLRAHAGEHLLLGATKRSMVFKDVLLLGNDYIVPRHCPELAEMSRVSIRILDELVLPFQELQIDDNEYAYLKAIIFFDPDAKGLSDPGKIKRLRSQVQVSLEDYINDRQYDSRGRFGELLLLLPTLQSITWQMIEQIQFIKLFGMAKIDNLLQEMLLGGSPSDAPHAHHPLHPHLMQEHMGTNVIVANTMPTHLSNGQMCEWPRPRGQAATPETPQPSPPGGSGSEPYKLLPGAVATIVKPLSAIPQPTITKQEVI
Sequence of Cellular tumor antigen p53 (Homo sapiens) (P04637 whole entry, looked up, the tested form may be a part): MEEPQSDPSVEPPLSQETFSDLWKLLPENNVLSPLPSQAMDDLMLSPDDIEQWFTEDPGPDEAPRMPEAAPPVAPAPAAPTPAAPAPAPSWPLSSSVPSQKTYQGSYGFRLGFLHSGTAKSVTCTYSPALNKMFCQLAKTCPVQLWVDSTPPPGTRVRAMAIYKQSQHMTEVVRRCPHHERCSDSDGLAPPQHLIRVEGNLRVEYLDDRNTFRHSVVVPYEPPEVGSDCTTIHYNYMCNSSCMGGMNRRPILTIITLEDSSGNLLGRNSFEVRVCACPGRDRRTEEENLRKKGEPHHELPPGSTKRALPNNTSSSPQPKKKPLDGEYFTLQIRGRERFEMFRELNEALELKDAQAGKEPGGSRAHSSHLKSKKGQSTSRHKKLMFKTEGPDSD
Sequence of Nuclear respiratory factor 1 (Homo sapiens) (Q16656 whole entry, looked up): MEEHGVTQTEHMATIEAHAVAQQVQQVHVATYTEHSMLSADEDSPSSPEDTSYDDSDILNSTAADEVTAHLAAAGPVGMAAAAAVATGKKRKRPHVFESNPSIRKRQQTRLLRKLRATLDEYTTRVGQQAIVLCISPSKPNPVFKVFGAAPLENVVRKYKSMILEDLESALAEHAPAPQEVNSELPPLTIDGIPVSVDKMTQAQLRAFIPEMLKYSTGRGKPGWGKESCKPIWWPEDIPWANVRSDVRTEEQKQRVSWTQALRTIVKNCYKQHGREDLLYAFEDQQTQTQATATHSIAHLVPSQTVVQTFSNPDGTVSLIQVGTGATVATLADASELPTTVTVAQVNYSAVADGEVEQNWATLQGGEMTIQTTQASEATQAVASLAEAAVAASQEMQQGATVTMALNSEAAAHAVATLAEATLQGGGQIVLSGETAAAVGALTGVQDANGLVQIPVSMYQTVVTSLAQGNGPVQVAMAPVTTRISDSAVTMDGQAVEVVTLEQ

CC(C)C(OC(=O)c1ccccc1)C(C)(C)COC(=O)c1ccccc1 (stereo unspecified)
inactive: [2] | [3] | [4] | [5] | [6] | [7] | [8] | [9] | [10]
active: [1] 20 µM

C=C(CC(=O)O)C(=O)O
inactive: [1] | [11] | [4] | [5] | [8] | [9] | [10]

CCN(CC)C(=O)N(CC)CC
not listed: [2] | [4] | [17] | [18] | [19]
inactive: all other assays above

CCCCCC(=O)CC
inactive: [1] | [17] | [11] | [3] | [5] | [6] | [8] | [9] | [10]

CC(=O)C(C)O (stereo unspecified)
not listed: [1] | [4] | [12] | [13] | [14] | [15] | [16]
inactive: all other assays above

O=c1c(O)c(-c2ccc(O)cc2)oc2cc(O)cc(O)c12
active: [8] 8.93 µM
not listed: [1] | [3] | [9] | [13] | [14] | [15] | [16]
inactive: all other assays above

O=C1OC(=O)c2c(Cl)c(Cl)c(Cl)c(Cl)c21
inactive: [1] | [17] | [12] | [2] | [3] | [4] | [5] | [6] | [8] | [10]

NC1CCCCC1N (stereo unspecified)
not listed: [1] | [7] | [13] | [14] | [15] | [16] | [17]
inactive: all other assays above

CCCCCc1ccco1
active: [7] 54.2 µM | [8] 31.9 µM
not listed: [11] | [13] | [14] | [15] | [16] | [18] | [19]
inactive: all other assays above

C1CCCCC1
not listed: [1] | [6] | [11] | [13] | [14] | [15] | [16]
inactive: all other assays above

CC(=O)CC(=O)Nc1ccc(C)cc1C
not listed: [2] | [13] | [14] | [15] | [16] | [18] | [19]
inactive: all other assays above

COS(=O)(=O)O
not listed: [2] | [12] | [13] | [14] | [15] | [16] | [18] | [19]
inactive: all other assays above

CCCCCCOC(=O)CCC
inactive: [18] | [19] | [11] | [3] | [4] | [5] | [6] | [8] | [9] | [10]

COc1cc([C@@H]2c3cc4c(cc3[C@@H](O[C@@H]3O[C@@H]5CO[C@@H](C)O[C@H]5[C@H](O)[C@H]3O)[C@H]3COC(=O)[C@H]23)OCO4)cc(OC)c1O
inactive: [1] | [17] | [11] | [3] | [4] | [5] | [6] | [7] | [8] | [10]

C#CC(C)(O)CC(C)C (stereo unspecified)
not listed: [1] | [2] | [3] | [11] | [13] | [14] | [15] | [16]
inactive: all other assays above

CCCC1O[C@@H]2C[C@H]3[C@@H]4CCC5=CC(=O)C=C[C@]5(C)[C@H]4[C@@H](O)C[C@]3(C)[C@]2(C(=O)CO)O1 (stereo partly specified)
active: [8] 78.9 µM | [10] 37.5 µM
inactive: [1] | [11] | [2] | [4] | [5] | [6]

CC(C)(CO)[C@@H](O)C(=O)NCCC(=O)O
not listed: [1] | [13] | [14] | [15] | [16] | [17] | [18]
inactive: all other assays above

O=C1NC2NC(=O)NC2N1 (stereo unspecified)
active: [9] 0.167 µM
not listed: [1] | [12] | [13] | [14] | [15] | [16] | [18]
inactive: all other assays above
